Laboratory results published in paper PMC12820563, “FoxP3 forms a head-to-head dimer in vivo and stabilizes its multimerization on adjacent microsatellites”.
The full ranking holds about 16,000 sequences; the median of “rpm ratio (pull-down/input)” is about 0.94, and the highest 2% start at about 1.7. Only a selection was taken, and the highest values are over-represented in it overall.

target: T1, MBP-FoxP1dN (Mus musculus, UniProt P58462 326-579); assay: PD-seq (MBP pull-down with sequencing); 20 mM Tris-HCl pH 7.5, 100 mM NaCl, 1.5 mM MgCl2, 0.4 uM protein, 0.1 uM dsDNA library, 30 min, room temperature, amylose pull-down; high values mean tight binding; conditions: protein: recombinant; tags: His6-MBP; chain copies: 2; dsDNA, one strand shown
T1 sequence: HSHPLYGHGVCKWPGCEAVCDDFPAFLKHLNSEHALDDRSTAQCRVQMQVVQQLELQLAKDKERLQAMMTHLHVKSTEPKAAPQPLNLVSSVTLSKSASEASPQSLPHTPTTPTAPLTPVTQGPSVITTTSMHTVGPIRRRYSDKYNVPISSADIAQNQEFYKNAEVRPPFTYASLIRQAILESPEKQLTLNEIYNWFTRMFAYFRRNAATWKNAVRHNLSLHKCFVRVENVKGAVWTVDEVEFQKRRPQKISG
Procedure, shortened: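 Binding is reads-per-million enrichment of pull-down over input, with replicates pooled. It comes from 30 min room-temperature incubation in Tris pH 7.5 buffer with NaCl and MgCl2 of 0.4 µM His6-MBP-tagged, N-terminally truncated mouse FoxP3 or FoxP1 fragment from E. coli with 0.1 µM Klenow-filled degenerate double-stranded DNA library, followed by amylose resin capture, three washes and Illumina sequencing of the released DNA.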

Row | Sequence | binding signal
1 | GATGATTGTTCTCCCAGCTGATGAATTTTAGCGCTCGAGTAAACAAATTTTCCTAATCTTTCTGTTCAAGCGCCATCTAC | 0.826 RPM ratio (pull-down/input)
2 | GATGATTGTTCTCCCAGCTGATGAATTCCCACGATCGAGTAAACAAATTTTCCTAATCTTTCTGTTCAAGCGCCATCTAC | 0.81 RPM ratio (pull-down/input)
3 | GATGATTGTTCTCCCAGCTGATGAATTCGGGTTCTCGAGTAAACAAATTTTCCTAATCTTTCTGTTCAAGCGCCATCTAC | 0.806 RPM ratio (pull-down/input)
4 | GATGATTGTTCTCCCAGCTGATGAATTTGCTATGTCGAGTAAACAAATTTTCCTAATCTTTCTGTTCAAGCGCCATCTAC | 1.06 RPM ratio (pull-down/input)
5 | GATGATTGTTCTCCCAGCTGATGAATTGTTATCCTCGAGTAAACAAATTTTCCTAATCTTTCTGTTCAAGCGCCATCTAC | 1.55 RPM ratio (pull-down/input)
6 | GATGATTGTTCTCCCAGCTGATGAATTACGTAAGTCGAGTAAACAAATTTTCCTAATCTTTCTGTTCAAGCGCCATCTAC | 1.14 RPM ratio (pull-down/input)
7 | GATGATTGTTCTCCCAGCTGATGAATTGTTTTTCTCGAGTAAACAAATTTTCCTAATCTTTCTGTTCAAGCGCCATCTAC | 2.22 RPM ratio (pull-down/input)
8 | GATGATTGTTCTCCCAGCTGATGAATTTCTGTTTTCGAGTAAACAAATTTTCCTAATCTTTCTGTTCAAGCGCCATCTAC | 2.32 RPM ratio (pull-down/input)
9 | GATGATTGTTCTCCCAGCTGATGAATTTACTAAGTCGAGTAAACAAATTTTCCTAATCTTTCTGTTCAAGCGCCATCTAC | 1.29 RPM ratio (pull-down/input)
10 | GATGATTGTTCTCCCAGCTGATGAATTTGGCAGCTCGAGTAAACAAATTTTCCTAATCTTTCTGTTCAAGCGCCATCTAC | 0.875 RPM ratio (pull-down/input)
11 | GATGATTGTTCTCCCAGCTGATGAATTAGCGCACTCGAGTAAACAAATTTTCCTAATCTTTCTGTTCAAGCGCCATCTAC | 0.88 RPM ratio (pull-down/input)
12 | GATGATTGTTCTCCCAGCTGATGAATTAGACCTTTCGAGTAAACAAATTTTCCTAATCTTTCTGTTCAAGCGCCATCTAC | 0.881 RPM ratio (pull-down/input)
13 | GATGATTGTTCTCCCAGCTGATGAATTTGACACATCGAGTAAACAAATTTTCCTAATCTTTCTGTTCAAGCGCCATCTAC | 0.966 RPM ratio (pull-down/input)
14 | GATGATTGTTCTCCCAGCTGATGAATTCAAGCCCTCGAGTAAACAAATTTTCCTAATCTTTCTGTTCAAGCGCCATCTAC | 0.749 RPM ratio (pull-down/input)
15 | GATGATTGTTCTCCCAGCTGATGAATTTTCTATTTCGAGTAAACAAATTTTCCTAATCTTTCTGTTCAAGCGCCATCTAC | 0.975 RPM ratio (pull-down/input)
16 | GATGATTGTTCTCCCAGCTGATGAATTTTTACCATCGAGTAAACAAATTTTCCTAATCTTTCTGTTCAAGCGCCATCTAC | 1.01 RPM ratio (pull-down/input)
17 | GATGATTGTTCTCCCAGCTGATGAATTGTTTGGATCGAGTAAACAAATTTTCCTAATCTTTCTGTTCAAGCGCCATCTAC | 1.65 RPM ratio (pull-down/input)
18 | GATGATTGTTCTCCCAGCTGATGAATTGTGTTTGTCGAGTAAACAAATTTTCCTAATCTTTCTGTTCAAGCGCCATCTAC | 2.8 RPM ratio (pull-down/input)
19 | GATGATTGTTCTCCCAGCTGATGAATTCATCAGCTCGAGTAAACAAATTTTCCTAATCTTTCTGTTCAAGCGCCATCTAC | 0.818 RPM ratio (pull-down/input)
20 | GATGATTGTTCTCCCAGCTGATGAATTACAAATATCGAGTAAACAAATTTTCCTAATCTTTCTGTTCAAGCGCCATCTAC | 2.21 RPM ratio (pull-down/input)
21 | GATGATTGTTCTCCCAGCTGATGAATTGTGAAAGTCGAGTAAACAAATTTTCCTAATCTTTCTGTTCAAGCGCCATCTAC | 1.01 RPM ratio (pull-down/input)
22 | GATGATTGTTCTCCCAGCTGATGAATTATTTGACTCGAGTAAACAAATTTTCCTAATCTTTCTGTTCAAGCGCCATCTAC | 1.07 RPM ratio (pull-down/input)
23 | GATGATTGTTCTCCCAGCTGATGAATTAAAGCGCTCGAGTAAACAAATTTTCCTAATCTTTCTGTTCAAGCGCCATCTAC | 0.953 RPM ratio (pull-down/input)
